Targets with a hit are over-represented here; the source holds about 7,900 in all. About 0.6% of all pairs of compound and target were hits. Values without a mark were called inactive.
Key:
Assay in all cases: log2 fold change, soluble protein after heating vs DMSO (PISA); higher = thermal stabilisation; K562 cells, 10 uM, 30 min; active = over 0.2 and 3.5 SD of the protein, either way, in both replicates (recomputed)
[1] = compound: CC1=C(C=C(C=C1)NC(=O)C2=CC(=CC=C2)C(C)(C)C#N)NC3=CC4=C(C=C3)N=CN(C4=O)C
Procedure, shortened: (§1)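 Soluble protein was defined as the supernatant after 21,000xg for 90 min. It came from K562 cells at 2×10^6 cells/mL given 10 μM compound for 30 min, heated in aliquots for 3 min across 48°C-58°C, pooled, and extracted in PBS with 0.5% NP-40 at 4°C, and was quantified by TMTpro 16plex LC-MS/MS with equalised channel sums. Thermal stability against control samples, from duplicates, is reported as log2 fold change.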

[2] = compound: CC1=C(C=C(C=C1)NC(=O)C2=CC(=CC=C2)N(C)C)NC(=O)C3=CC=C(C=C3)O
Procedure, shortened: as §1

[3] = compound: CC1=CC=C(C=C1)SC2=C3C=C(SC3=CN=C2)C(=O)N
Procedure, shortened: as §1

[4] = compound: CC1=NC(=CC=C1)C2=C(N=C(N2)C(C)(C)C)C3=CC4=NC=CN=C4C=C3
Procedure, shortened: as §1

Nexturastat A = compound: CCCCN(Cc1ccc(C(=O)NO)cc1)C(=O)Nc1ccccc1 [Nexturastat A]
Procedure, shortened: as §1

vemurafenib = compound: CCCS(=O)(=O)Nc1ccc(F)c(C(=O)c2c[nH]c3ncc(-c4ccc(Cl)cc4)cc23)c1F [vemurafenib]
Procedure, shortened: as §1

[5] = compound: CCCS(=O)(=O)Nc1ccc(F)c(C(=O)c2c[nH]c3ncc(Cl)cc23)c1F
Procedure, shortened: as §1

[6] = compound: CCCc1cc(C)[nH]c(=O)c1CNC(=O)c1cc(-c2ccnc(N3CCN(C)CC3)c2)cc2c1cnn2C(C)C
Procedure, shortened: as §1

givinostat = compound: CCN(CC)Cc1ccc2cc(COC(=O)Nc3ccc(C(=O)NO)cc3)ccc2c1 [givinostat]
Procedure, shortened: as §1

barasertib = compound: CCN(CCCOc1ccc2c(Nc3cc(CC(=O)Nc4cccc(F)c4)[nH]n3)ncnc2c1)CCOP(=O)(O)O [barasertib]
Procedure, shortened: as §1

Chain of UniProt Q9BSJ8 (Q9BSJ8 whole entry, looked up): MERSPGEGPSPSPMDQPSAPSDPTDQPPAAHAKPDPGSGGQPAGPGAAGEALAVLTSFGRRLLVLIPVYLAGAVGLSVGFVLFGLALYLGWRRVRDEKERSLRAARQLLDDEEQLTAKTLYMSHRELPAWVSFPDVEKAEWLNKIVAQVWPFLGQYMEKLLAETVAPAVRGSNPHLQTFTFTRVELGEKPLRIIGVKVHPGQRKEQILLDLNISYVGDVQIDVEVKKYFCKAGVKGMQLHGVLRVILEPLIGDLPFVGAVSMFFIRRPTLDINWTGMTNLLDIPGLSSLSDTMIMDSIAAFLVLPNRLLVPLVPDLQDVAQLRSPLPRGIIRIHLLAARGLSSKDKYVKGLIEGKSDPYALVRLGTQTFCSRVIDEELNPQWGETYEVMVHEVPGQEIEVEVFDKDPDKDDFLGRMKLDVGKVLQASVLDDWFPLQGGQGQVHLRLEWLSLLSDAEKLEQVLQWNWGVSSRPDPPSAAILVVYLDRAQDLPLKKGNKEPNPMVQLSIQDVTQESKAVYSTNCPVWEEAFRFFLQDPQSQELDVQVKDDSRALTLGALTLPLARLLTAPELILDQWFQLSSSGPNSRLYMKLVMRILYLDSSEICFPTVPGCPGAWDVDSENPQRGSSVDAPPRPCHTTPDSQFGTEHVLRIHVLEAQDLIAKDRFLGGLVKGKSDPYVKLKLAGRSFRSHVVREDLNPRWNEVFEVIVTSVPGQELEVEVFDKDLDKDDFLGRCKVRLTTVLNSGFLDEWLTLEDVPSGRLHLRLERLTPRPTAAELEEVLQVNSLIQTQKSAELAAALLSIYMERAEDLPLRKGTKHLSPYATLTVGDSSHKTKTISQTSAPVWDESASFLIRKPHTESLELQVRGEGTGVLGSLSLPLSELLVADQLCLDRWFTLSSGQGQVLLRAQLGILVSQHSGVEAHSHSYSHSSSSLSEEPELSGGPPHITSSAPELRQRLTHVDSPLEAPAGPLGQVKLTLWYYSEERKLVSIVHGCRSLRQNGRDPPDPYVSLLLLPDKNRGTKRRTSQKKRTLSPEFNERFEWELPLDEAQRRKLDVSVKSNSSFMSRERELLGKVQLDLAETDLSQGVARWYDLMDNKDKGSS
Chain of UniProt Q8NBI2 (Q8NBI2 whole entry, looked up): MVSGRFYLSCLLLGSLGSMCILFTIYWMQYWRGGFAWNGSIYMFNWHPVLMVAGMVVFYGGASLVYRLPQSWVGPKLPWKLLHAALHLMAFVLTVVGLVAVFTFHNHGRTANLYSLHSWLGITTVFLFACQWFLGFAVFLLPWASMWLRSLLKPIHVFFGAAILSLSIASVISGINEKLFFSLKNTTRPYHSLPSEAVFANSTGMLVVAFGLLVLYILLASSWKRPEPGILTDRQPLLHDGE
Chain of UniProt P98173 (P98173 whole entry, looked up): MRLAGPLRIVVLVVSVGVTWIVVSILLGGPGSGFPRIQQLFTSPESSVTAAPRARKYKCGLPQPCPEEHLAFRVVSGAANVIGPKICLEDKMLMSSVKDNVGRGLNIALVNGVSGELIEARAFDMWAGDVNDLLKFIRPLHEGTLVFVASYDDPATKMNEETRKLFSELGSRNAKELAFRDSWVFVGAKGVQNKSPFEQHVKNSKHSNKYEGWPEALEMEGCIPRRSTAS
Chain of UniProt Q8N8J7 (Q8N8J7 whole entry, looked up): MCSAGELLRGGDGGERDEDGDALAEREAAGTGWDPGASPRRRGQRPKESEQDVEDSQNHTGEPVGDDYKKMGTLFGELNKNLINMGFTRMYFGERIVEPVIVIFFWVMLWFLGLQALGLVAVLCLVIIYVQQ
Chain of UniProt Q9NWS6 (Q9NWS6 whole entry, looked up): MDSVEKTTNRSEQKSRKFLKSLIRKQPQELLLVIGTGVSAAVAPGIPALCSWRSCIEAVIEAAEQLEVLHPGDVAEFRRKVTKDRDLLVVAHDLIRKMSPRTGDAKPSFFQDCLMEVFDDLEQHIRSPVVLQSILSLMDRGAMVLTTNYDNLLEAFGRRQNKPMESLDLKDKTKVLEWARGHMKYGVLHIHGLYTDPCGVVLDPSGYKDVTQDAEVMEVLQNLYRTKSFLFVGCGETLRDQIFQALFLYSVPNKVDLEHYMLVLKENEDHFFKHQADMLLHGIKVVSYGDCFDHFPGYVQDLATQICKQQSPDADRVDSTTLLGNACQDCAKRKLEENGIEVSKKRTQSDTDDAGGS
Chain of UniProt P60842 (P60842 whole entry, looked up): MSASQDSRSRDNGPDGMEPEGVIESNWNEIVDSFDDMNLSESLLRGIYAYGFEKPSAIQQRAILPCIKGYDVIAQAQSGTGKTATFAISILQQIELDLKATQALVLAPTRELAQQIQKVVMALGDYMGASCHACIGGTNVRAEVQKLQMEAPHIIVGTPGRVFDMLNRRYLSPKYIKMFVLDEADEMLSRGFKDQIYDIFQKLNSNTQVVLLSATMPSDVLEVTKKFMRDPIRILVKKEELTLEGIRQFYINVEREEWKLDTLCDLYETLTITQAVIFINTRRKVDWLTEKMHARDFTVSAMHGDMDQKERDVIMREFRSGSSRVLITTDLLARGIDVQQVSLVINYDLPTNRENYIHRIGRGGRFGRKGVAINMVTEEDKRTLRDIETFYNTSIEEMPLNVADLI
Chain of UniProt P50570 (P50570 whole entry, looked up): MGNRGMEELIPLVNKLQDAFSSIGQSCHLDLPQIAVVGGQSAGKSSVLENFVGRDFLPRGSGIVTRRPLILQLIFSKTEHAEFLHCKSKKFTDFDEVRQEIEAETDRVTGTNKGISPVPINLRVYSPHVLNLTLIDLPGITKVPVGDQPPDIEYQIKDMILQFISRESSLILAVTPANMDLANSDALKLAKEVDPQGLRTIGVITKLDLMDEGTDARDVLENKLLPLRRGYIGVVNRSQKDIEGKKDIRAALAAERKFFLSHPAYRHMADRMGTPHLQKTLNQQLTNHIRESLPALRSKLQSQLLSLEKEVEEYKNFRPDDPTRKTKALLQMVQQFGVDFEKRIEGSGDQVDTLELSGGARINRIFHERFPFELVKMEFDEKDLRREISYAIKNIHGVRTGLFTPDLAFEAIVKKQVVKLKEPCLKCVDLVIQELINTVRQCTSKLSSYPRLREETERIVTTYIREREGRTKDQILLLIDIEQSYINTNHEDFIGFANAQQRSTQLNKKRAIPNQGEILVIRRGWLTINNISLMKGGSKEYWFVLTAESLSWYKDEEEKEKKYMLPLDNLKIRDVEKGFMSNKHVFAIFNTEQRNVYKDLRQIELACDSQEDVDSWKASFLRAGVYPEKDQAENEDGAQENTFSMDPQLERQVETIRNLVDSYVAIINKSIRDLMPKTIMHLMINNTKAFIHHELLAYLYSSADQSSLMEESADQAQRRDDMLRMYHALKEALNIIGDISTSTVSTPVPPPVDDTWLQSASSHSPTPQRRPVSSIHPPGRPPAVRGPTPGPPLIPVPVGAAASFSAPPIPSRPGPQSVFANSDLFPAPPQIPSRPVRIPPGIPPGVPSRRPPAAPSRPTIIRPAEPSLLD
Chain of UniProt Q9H410 (Q9H410 whole entry, looked up): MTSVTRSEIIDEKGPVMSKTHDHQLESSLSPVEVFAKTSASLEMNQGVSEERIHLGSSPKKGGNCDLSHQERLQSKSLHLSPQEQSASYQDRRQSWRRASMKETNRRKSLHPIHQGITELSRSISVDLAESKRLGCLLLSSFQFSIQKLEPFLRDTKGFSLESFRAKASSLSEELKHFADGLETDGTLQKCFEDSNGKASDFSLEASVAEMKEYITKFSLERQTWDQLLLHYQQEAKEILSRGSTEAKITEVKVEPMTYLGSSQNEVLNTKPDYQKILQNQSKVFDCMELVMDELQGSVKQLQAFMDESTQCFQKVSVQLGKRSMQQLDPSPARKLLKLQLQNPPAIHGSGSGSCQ
Chain of UniProt P00374 (P00374 whole entry, looked up): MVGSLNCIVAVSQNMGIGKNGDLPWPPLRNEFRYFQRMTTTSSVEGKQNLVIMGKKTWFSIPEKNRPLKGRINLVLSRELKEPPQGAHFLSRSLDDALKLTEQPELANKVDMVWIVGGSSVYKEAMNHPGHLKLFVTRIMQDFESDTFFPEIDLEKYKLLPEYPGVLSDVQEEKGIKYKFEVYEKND
Chain of UniProt Q96GG9 (Q96GG9 whole entry, looked up): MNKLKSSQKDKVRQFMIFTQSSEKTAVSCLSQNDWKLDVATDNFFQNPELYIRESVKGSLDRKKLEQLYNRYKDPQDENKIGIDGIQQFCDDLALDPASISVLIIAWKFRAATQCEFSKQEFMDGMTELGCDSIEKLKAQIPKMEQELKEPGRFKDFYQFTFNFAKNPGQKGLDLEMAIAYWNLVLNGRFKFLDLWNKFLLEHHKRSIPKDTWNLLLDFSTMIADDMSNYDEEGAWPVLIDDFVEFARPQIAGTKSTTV
Chain of UniProt O43237 (O43237 whole entry, looked up): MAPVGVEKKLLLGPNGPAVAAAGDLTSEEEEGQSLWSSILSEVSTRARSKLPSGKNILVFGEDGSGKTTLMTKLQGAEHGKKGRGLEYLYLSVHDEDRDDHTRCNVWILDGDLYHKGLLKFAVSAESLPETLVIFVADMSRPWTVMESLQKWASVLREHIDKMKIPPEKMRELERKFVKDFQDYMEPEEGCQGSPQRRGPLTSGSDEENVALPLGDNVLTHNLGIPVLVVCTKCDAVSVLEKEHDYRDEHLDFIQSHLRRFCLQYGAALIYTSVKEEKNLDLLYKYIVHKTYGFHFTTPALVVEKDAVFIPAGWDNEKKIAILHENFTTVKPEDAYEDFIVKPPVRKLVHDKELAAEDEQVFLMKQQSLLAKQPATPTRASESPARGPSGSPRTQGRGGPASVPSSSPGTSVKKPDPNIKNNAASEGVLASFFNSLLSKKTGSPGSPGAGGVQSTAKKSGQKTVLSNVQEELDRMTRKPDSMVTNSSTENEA
Chain of UniProt Q99848 (Q99848 whole entry, looked up): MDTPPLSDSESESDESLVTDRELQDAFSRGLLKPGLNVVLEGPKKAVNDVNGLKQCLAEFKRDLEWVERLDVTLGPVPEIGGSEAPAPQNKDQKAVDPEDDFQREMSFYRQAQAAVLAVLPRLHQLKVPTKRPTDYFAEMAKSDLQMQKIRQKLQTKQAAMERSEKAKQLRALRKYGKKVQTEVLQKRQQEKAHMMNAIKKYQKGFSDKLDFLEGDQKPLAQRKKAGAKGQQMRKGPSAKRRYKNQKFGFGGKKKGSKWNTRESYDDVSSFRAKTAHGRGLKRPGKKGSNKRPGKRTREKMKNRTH

Target	log2 fold change [1]	log2 fold change [2]	log2 fold change [3]	log2 fold change [4]	log2 fold change (Nexturastat A)	log2 fold change (vemurafenib)	log2 fold change [5]	log2 fold change [6]	log2 fold change (givinostat)	log2 fold change (barasertib)
DNTTIP2 (UniProt Q5QJE6)	0.033	0.028	-0.087	-0.061	0.151	-0.015	-0.064	-0.1	0.057	-0.062
DTWD2 (UniProt Q8NBA8)	0.019	-0.025	0.197	-0.048	0.009	-0.079	0.043	-0.006	-0.139	0.056
EEA1 (UniProt Q15075)	-0.027	0.009	0.009	0.011	-0.035	-0.024	0.003	-0.036	-0.01	0.009
EEF1G isoform 2 (UniProt P26641)	0.035	-0.015	0.014	0.049	-0.062	0.07	0.101	0.095	-0.013	0.037
FAM3A (UniProt P98173)	-0.022	0.012	-0.005	0.003	-0.304 (active)	0.015	0.013	-0.031	-0.001	0.014
DDOST (UniProt P39656)	0.03	-0.013	-0.031	0.016	-0.01	0.003	-0.006	-0.001	0.006	0.008
CTSH (UniProt P09668)	-0.007	0.066	0.013	0.093	-0.047	0.023	-0.034	0.157	0.003	-0.019
CUX1 isoform 3 (UniProt P39880)	-0.039	0.016	0	-0.001	-0.013	0.043	0.025	0.065	0.002	0.013
DNAJC1 (UniProt Q96KC8)	0.027	0	0.014	0.049	-0.079	-0.007	0.037	-0.13	-0.013	0.047
ERCC6 (UniProt Q03468)	-0.127	-0.038	0.005	-0.038	-0.126	0.064	0.074	-0.017	0.071	0.065
DHX16 (UniProt O60231)	-0.014	-0.018	0.024	0.036	-0.002	0.017	0.059	-0.011	0.017	0.032
DBT (UniProt P11182)	0.001	-0.017	0.01	-0.015	0.024	-0.011	0.015	-0.042	0.005	-0.033
DSN1 (UniProt Q9H410)	-0.02	-0.096	-0.003	0.021	0.051	0.133	0.022	0.004	0.053	0.075
EXOC5 (UniProt O00471)	0.006	-0.022	-0.007	0.056	0.017	0.046	0.08	-0.028	0.118	0.031
ESS2 (UniProt Q96DF8)	-0.085	0.091	-0.024	-0.018	0.032	-0.01	-0.013	-0.075	-0.01	-0.025
EIF4A1 (UniProt P60842)	0.106	-0.017	0.061	0.049	-0.115	0.055	0.089	0.151	0.06	0.026
CTSB (UniProt P07858)	-0.035	-0.069	0.022	0.029	-0.059	-0.041	-0.008	-0.025	-0.007	0.015
FADS1, A0A0A0MR51	0.09	-0.019	0.008	0.069	-0.006	-0.002	0.021	-0.034	-0.274 (active)	0.031
DHRS3 (UniProt O75911)	0.075	-0.037	0.019	0.027	-0.037	-0.078	-0.04	-0.035	-0.051	-0.048
DNAH5 (UniProt Q8TE73)	-0.047	0	0.431 (active)	-0.036	-0.021	-0.077	0.014	-0.044	0.012	0.03

Target	log2 fold change [1]	log2 fold change [2]	log2 fold change [3]	log2 fold change [4]	log2 fold change (Nexturastat A)	log2 fold change (vemurafenib)	log2 fold change [5]	log2 fold change [6]	log2 fold change (givinostat)	log2 fold change (barasertib)
DNM2 isoform 4 (UniProt P50570)	0.062	-0.001	–	0.23	0.089	–	–	-0.032	0.159	0.013
DDX27 (UniProt Q96GQ7)	-0.026	-0.057	–	-0.293	0.249	-0.25	–	-0.142	0.081	–
DHFR (UniProt P00374)	-0.069	0.003	-0.086	-0.074	0.232	0.044	0.001	0.17	0.162	0.068
DAXX (UniProt Q9UER7)	0.019	-0.02	0.031	-0.165	–	-0.058	0.031	–	0.352	-0.025
CUX1 isoform 2 (UniProt Q13948)	-0.07	0.007	-0.003	-0.031	0.051	0.074	0.077	-0.011	-0.049	0.038
CTU1 (UniProt Q7Z7A3)	0.011	-0.023	0.061	0.059	-0.022	0.065	0.034	-0.035	0.043	0
FAM118A (UniProt Q9NWS6)	0.057	0.086	0.101	-0.163	-0.031	0.182	0.114	-0.016	–	0.112
DENND10 (UniProt Q8TCE6)	0.022	0.036	0.029	–	-0.119	-0.023	0.01	-0.023	0.131	0.036
EFCAB14 (UniProt O75071)	-0.034	0.061	0.022	-0.011	-0.032	-0.049	0.012	0.023	0.054	-0.01
ELOVL5 isoform 2 (UniProt Q9NYP7)	0.079	0.02	0.002	–	-0.05	0.065	0.03	-0.241	-0.008	0.035
CYB561A3 isoform 2 (UniProt Q8NBI2)	0.051	0.025	-0.074	0.02	–	–	0.059	-0.086	0.033	-0.057
ECH1 (UniProt Q13011)	0.005	-0.027	0.044	0.014	-0.032	0.012	-0.003	-0.065	0.129	0.035
EGR1 (UniProt P18146)	-0.128	-0.024	-0.404	–	0.53	0.305	-0.13	-0.027	-0.06	-0.048
DYNC1I2 isoform 2 (UniProt Q13409)	0.006	-0.054	-0.179	0.061	0.047	–	0.018	0.271	0.044	0.015
EPHB4 (UniProt P54760)	0.057	-0.07	0.392	–	–	–	-0.126	0.001	–	–
FAM241A (UniProt Q8N8J7)	0.536 (active)	-0.012	-0.031	-0.028	–	-0.083	0.015	-0.009	-0.037	0.06
DCUN1D1 (UniProt Q96GG9)	-0.027	-0.077	0.022	0.078	0.018	0.008	0.05	-0.028	-0.018	0.013
ELF1 (UniProt P32519)	0.056	-0.05	0	0.033	-0.051	–	0.091	–	0.152	–
ELMO1 (UniProt Q92556)	-0.075	-0.005	–	-0.074	-0.101	-0.172	–	0.218	-0.043	-0.105
CTSA (UniProt P10619)	-0.033	0.011	-0.02	0.003	-0.016	-0.013	-0.039	-0.047	0.117	0

Target	log2 fold change [1]	log2 fold change [2]	log2 fold change [3]	log2 fold change [4]	log2 fold change (Nexturastat A)	log2 fold change (vemurafenib)	log2 fold change [5]	log2 fold change [6]	log2 fold change (givinostat)	log2 fold change (barasertib)
EEF1AKNMT (UniProt Q8N6R0)	0.078	-0.037	0.031	0.026	-0.026	0.084	0.062	0.075	0.04	0.076
EIF2AK1 (UniProt Q9BQI3)	-0.027	-0.007	0.079	-0.019	-0.087	0.005	0.044	0.179	-0.051	-0.017
ESYT1 isoform 2 (UniProt Q9BSJ8)	0.117	-0.052	-0.007	0.003	0.045	0.01	0.048	0.148	0.116	0.046
EXTL2 (UniProt Q9UBQ6)	0.072	-0.003	-0.017	-0.003	-0.163	-0.002	-0.031	-0.043	-0.039	-0.053
DNAJC7 (UniProt Q99615)	-0.006	-0.037	0.029	0.042	-0.01	0.029	0.098	0.02	0.032	0.064
EIF4G3 isoform 3 (UniProt O43432)	-0.024	0.01	0	-0.015	–	0.047	0.002	0.067	0.08	0.059
DDX11 (UniProt Q96FC9)	-0.04	0.052	-0.035	0.043	-0.011	-0.072	0	-0.006	-0.029	0.125
CTSC (UniProt P53634)	-0.113	0.001	0.059	-0.003	-0.009	0.035	0.01	0.03	0.017	0.023
EBNA1BP2 (UniProt Q99848)	-0.014	-0.033	-0.07	-0.153	0.438	-0.042	0.004	0.113	0.174	-0.187
ELOVL1 (UniProt Q9BW60)	-0.035	-0.065	0.064	0.044	0.03	-0.032	0.116	-0.063	0.067	0.028
CWF19L2 (UniProt Q2TBE0)	-0.048	0.046	0.166	-0.038	–	–	-0.057	–	0.035	–
DDX39A (UniProt O00148)	-0.018	-0.016	0.02	0.027	0.015	0.004	0.017	0.074	0.076	0.035
DDX5 (UniProt P17844)	0.136	-0.131	0.036	0.112	0.033	0.142	0.174	0.036	0.178	0.122
DYNC1LI2 (UniProt O43237)	0.013	-0.093	-0.049	-0.193	0.646 (active)	0.001	-0.027	0.076	0.017	0.05
DOCK8 (UniProt Q8NF50)	-0.094	-0.051	–	-0.086	0.468	0.134	–	0.093	0.245	0.055
EDC4 (UniProt Q6P2E9)	0.004	-0.048	-0.022	-0.035	0.022	0.035	0.03	0.029	0.031	0.057
DNM2 (UniProt P50570)	-0.016	-0.043	0.009	0.024	-0.057	0.016	0.033	-0.007	0.036	0.054
DCAF6 isoform 3 (UniProt Q58WW2)	0.016	-0.035	-0.034	-0.037	-0.041	-0.032	-0.047	0.011	-0.058	0.008
FAM193B (UniProt Q96PV7)	-0.16	–	-0.114	-0.034	0.054	-0.114	0.005	–	–	0.045
CYP24A1 (UniProt Q07973)	–	0.051	-0.039	-0.306	–	-0.198	-0.057	-0.183	0.233	-0.146

— the supplement of paper PMC10849652
